# In PubChem BioAssay (NCI):
# Compounds without any hit were thinned out: in the full panel of roughly 79,000, 15% have a hit. Values without a mark were called inactive. Active and inactive are the calls of the source. Rule as the data show it: active = growth inhibition above about 70%; inactive = the rest. Residues, ends and D or L forms follow the SMILES beside them. *: point of attachment. Fmoc = O=C(OCC1c2ccccc2-c2ccccc21)*; Boc = CC(C)(C)OC(=O)*
# Test: NCI Yeast Anticancer Drug Screen. Data for the rad52 strain (AID 147);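 also: 0% = growth of vehicle-treated control cultures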
# Settings: S. cerevisiae rad52 mutant growth inhibition; at 33.0 µM; hits give high values
# Outline: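 Inhibition of yeast growth, referenced to vehicle controls, was the measured output for a strain with defective DNA damage repair.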
row,SMILES,growth inhibition
1,O=[N+]([O-])c1ccc2nc(=S)[nH]n2c1,10%
2,O=C(c1ccccc1)[C@H]1Nc2ccc(Cl)cc2[C@H]2OCCC[C@@H]12,22%
3,COc1cc([N+](=O)[O-])c2ncccc2c1Br,44%
4,O=S(=O)(c1cccc(C(F)(F)F)c1)N1c2ccccc2-n2cccc2C1c1cccnc1 (centres undefined),95% (active)
5,CC(C)(C)OC(=O)NCCCCC(NC(=O)C(Cc1c[nH]c2ccccc12)NC(=O)OCC1c2ccccc2-c2ccccc21)C(=O)O (centres undefined) (Fmoc-Trp-Lys(Boc)-OH; configuration not given here),10%

# Same assay, conditions: S. cerevisiae rad52 mutant growth inhibition; at 100.0 µM; hits give high values
row,SMILES,growth inhibition
1,CC(C)C(=O)CC(Sc1ccc(N)cc1)c1ccccc1 (centres undefined),83% (active)
2,CC(C)OP(=O)(OC(C)C)/C(Cl)=N/Nc1ccc([N+](=O)[O-])cc1,95% (active)
3,O=[N+]([O-])c1cc(Cl)ccc1S(=O)(=O)c1ccc(Cl)cc1[N+](=O)[O-],78% (active)
4,CCCCCCNCCCNc1c2cc(OC)ccc2nc2cccc([N+](=O)[O-])c12,97% (active)
5,N#CCC(=O)N/N=C(\c1ccccc1)C(c1ccccc1)C1(O)C(=O)Nc2c(Cl)ccc(Cl)c21 (centres undefined),11%
6,CN(C)CCNCCCNc1c2ccccc2nc2cccc([N+](=O)[O-])c12,94% (active)
7,CCC[CH2][Ge]([CH2]CCC)([CH2]CCC)[O]C(=O)C(O)c1ccccc1 (centres undefined),98% (active)
8,COc1ccc(-c2cc(-c3cc(C)cc(Cl)c3O)nc3[nH]c(=S)[nH]c(=S)c23)cc1,72% (active)
9,O=[N+]([O-])c1ccc(/C=C\c2ccc3c(c2)OCO3)c([N+](=O)[O-])c1,83% (active)
